Results on 20 compounds are retold here after PubChem BioAssay (NCI).

Molecules are shown by their SMILES. Compounds without any hit were thinned out: in the full panel of roughly 79,000, 15% have a hit. Values without a mark were called inactive. Calls of active or inactive are those of the source. Cut-off read from the data, not from the text of the source: active = growth inhibition above about 70%; inactive = the rest.

A short description of experiment [1]: NCI Yeast Anticancer Drug Screen. Data for the rad50 strain (AID 155).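 Note: 0% = growth of vehicle-only cultures of the same strain.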 The following applies: S. cerevisiae rad50 strain growth inhibition; at 50.0 µM; stronger effect = higher value. In short, it runs like this: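 A DNA repair-deficient yeast mutant serves as the test organism; compound-induced growth inhibition is calculated against vehicle-treated cells.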
The nature of experiment [2]: NCI Yeast Anticancer Drug Screen. Data for the mec2-1 strain (AID 157). The conditions noted are these: S. cerevisiae mec2-1 strain, at 50.0 µM, stronger effect = higher value. In short, it runs like this:
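Mutant yeast (mec2-1) grown with compound; growth inhibition relative to vehicle control reported.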

The nature of experiment [3]: NCI Yeast Anticancer Drug Screen. Data for the sgs1 mgt1 strain (AID 161).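 Note: 0% = growth of cultures given vehicle only.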 The conditions noted are these: S. cerevisiae sgs1 mgt1 strain, at 50.0 µM, stronger effect = higher value. Summed up: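 Yeast cells carrying a defined DNA-repair defect were exposed to test compounds. Growth inhibition was measured relative to vehicle-treated controls.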
Experiment [4] in a line: NCI Yeast Anticancer Drug Screen. Data for the cln2 rad14 strain (AID 165).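 Note: 0% = growth equal to vehicle treated cultures.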 The conditions noted are these: S. cerevisiae cln2 rad14 strain, at 50.0 µM, stronger effect = higher value. In short, it runs like this: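 Readout is yeast growth inhibition versus vehicle-treated controls, using a strain with cln2 and rad14 alterations exposed to compound.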
The nature of experiment [5]: NCI Yeast Anticancer Drug Screen. Data for the bub3 strain (AID 167). The following applies: S. cerevisiae bub3 mutant strain, at 50.0 µM, stronger effect = higher value. Summed up: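 Inhibition values come from growth of compound-treated mutant yeast normalised to vehicle-treated controls.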
Experiment [6] can be described thus: NCI Yeast Anticancer Drug Screen. Data for the mlh1 rad18 strain (AID 175). The following applies: S. cerevisiae mlh1 rad18 strain growth inhibition; at 50.0 µM; stronger effect = higher value. Summed up: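 Genetically defined yeast (DNA repair-deficient) exposed to compounds; growth inhibition determined relative to vehicle.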

In the case of `O=[Te]=O`, the growth inhibition is 20.4% in experiment [1]; -8.15% in experiment [2]; 17.4% in experiment [3]; 5% in experiment [4]; 5.55% in experiment [5]; 11.4% in experiment [6].

For the compound `Nc1ncnc2c1c(Cl)cn2C1OC(CO)C(O)C1O` (stereo not given), the growth inhibition is 10.1% in experiment [1]; 15.2% in experiment [2]; 12% in experiment [3]; 32.4% in experiment [4]; 19.2% in experiment [5]; 26.4% in experiment [6].

In the case of `O=C(N1CCCC1)C1(c2cccc(Cl)c2)CCNCC1`, the growth inhibition in experiment [1] is -26.1%; in experiment [2], -53%; in experiment [3], -16.2%; in experiment [4] it was 0.25%; in experiment [5], -28.1%; in experiment [6] it was -20.7%.

`OC1(CN2CCCCC2)N=C(c2ccccc2)c2ccsc2-n2cccc21` (stereo not given): the growth inhibition is -19.6% in experiment [1]; -22.6% in experiment [2]; -25.2% in experiment [3]; 22.2% in experiment [4]; -11.5% in experiment [5]; -3% in experiment [6].

Consider `Nc1ccc([N+](=O)[O-])cc1Cl`, for which the growth inhibition in experiment [1] was 11.8%; in experiment [2] it was -7.3%; in experiment [3] it was 45.2%; in experiment [4], 19%; in experiment [5] it was 12.9%; in experiment [6] it was 34%.

Take `O=C(Cl)c1cc([N+](=O)[O-])cc([N+](=O)[O-])c1`: the growth inhibition in experiment [1] was 48.1%; in experiment [2] it was 26.1%; in experiment [3], 45.9%; in experiment [4] it was -10.2%; in experiment [5], -1.6%; in experiment [6] it was 46.6%.

`C(#Cc1ccccc1)c1ccccc1`: the growth inhibition in experiment [1] was 29.1%; in experiment [2], 5.25%; in experiment [3] it was 20.3%; in experiment [4], -13.6%; in experiment [5], -11.3%; in experiment [6], -3.6%.

Take `NS(=O)(=O)c1ccc([As]=O)cc1` (stereo not given): the growth inhibition is -17.4% in experiment [1]; -8.25% in experiment [2]; -3.95% in experiment [3]; -6.9% in experiment [4]; -48.1% in experiment [5]; -37.8% in experiment [6].

In the case of `c1cnc[c]([Hg][c]2cccnc2)c1`, the growth inhibition in experiment [1] was 40.1%; in experiment [2], 56.5%; in experiment [3], 37.2%; in experiment [4], 73.5% (active); in experiment [5] it was 88.8% (active); in experiment [6], 53.4%.

Consider `Cc1cc(N(CCCl)CCCl)ccc1C=N/C(C#N)=C(\N)C#N`, for which the growth inhibition was 2.05% in experiment [1]; -9.05% in experiment [2]; -4.8% in experiment [3]; -8.6% in experiment [4]; -1.9% in experiment [5]; -4.85% in experiment [6].

Consider `Cc1ccc(O)c(CN2CCN(Cc3cc(C)ccc3O)CC2)c1`, for which the growth inhibition in experiment [1] was 3.1%; in experiment [2], 15.8%; in experiment [3], 13.2%; in experiment [4], -2.15%; in experiment [5] it was 14.4%; in experiment [6] it was 7.8%.

For the compound `CC(C)N(N=O)C(C)C`, the growth inhibition in experiment [1] is 13.7%; in experiment [2], -4.6%; in experiment [3], 6.85%; in experiment [4], 1.9%; in experiment [5], 0.95%; in experiment [6], 16.5%.

Consider `O=C1NC2(CCCCC2)C(=O)N1CCCCN(CCCl)CCCl`, for which the growth inhibition in experiment [1] was 1%; in experiment [2] it was 9.8%; in experiment [3], 9.2%; in experiment [4] it was 5.2%; in experiment [5], 21.4%; in experiment [6] it was -5.85%.

In the case of `O=[P+](O)C(O)c1ccccc1` (stereo not given), the growth inhibition in experiment [1] is -20.6%; in experiment [2], -27.9%; in experiment [3], -14.1%; in experiment [4], 4.9%; in experiment [5], -10.8%; in experiment [6], -7.7%.

Take `O=C(O)c1cc(I)cc(I)c1I`: the growth inhibition in experiment [1] was -5.55%; in experiment [2], -16.1%; in experiment [3], -34.5%; in experiment [4], -70.2%; in experiment [5], 1.25%; in experiment [6] it was 12.7%.

In the case of `CO[C@@]12[C@@H]3N[C@@H]3CN1C1=C(C(=O)C(NCC3CCCO3)=C(C)C1=O)[C@@H]2COC(N)=O` (stereo not given in full), the growth inhibition is 24.9% in experiment [1]; 16.6% in experiment [2]; 6.25% in experiment [3]; 17.1% in experiment [4]; 3.95% in experiment [5]; 23.6% in experiment [6].

As for `CC(C)C(CC[C@@H](C)C1CC[C@@]2(C)C3=C(CC[C@]12C)[C@@]1(C)CC[C@H](O)C(C)(C)[C@@H]1CC3)S[As](C)C` (stereo not given in full), the growth inhibition in experiment [1] is 40.4%; in experiment [2] it was -0.5%; in experiment [3] it was 26.7%; in experiment [4] it was 31.6%; in experiment [5], -4.35%; in experiment [6], 32.8%.

Regarding `CC12CCC(O)CC1CCC1C2CCC2(C)C(c3ccc(=O)oc3)CC3OC312` (stereo not given), the growth inhibition is 35.5% in experiment [1]; 31.5% in experiment [2]; 66.5% in experiment [3]; 48.5% in experiment [4]; 48.6% in experiment [5]; 60.9% in experiment [6].

Turning to `CC1=CC2OC3CC(OC(=O)/C=C/C=C/C(OCCC4=CC(=O)OC4)C(C)O)C(C)(C2(CO)CC1)C31CO1` (stereo not given), the growth inhibition in experiment [1] is 31.8%; in experiment [2] it was -0.7%; in experiment [3], 11.6%; in experiment [4] it was 25.2%; in experiment [5] it was 8.5%; in experiment [6] it was -2.2%.

As for `CCCCCCNC(=O)CCl`, the growth inhibition is 6.5% in experiment [1]; -9.85% in experiment [2]; 15.3% in experiment [3]; -14.6% in experiment [4]; 7.45% in experiment [5]; -9.15% in experiment [6].
